# According to PubChem BioAssay:
# “And” between values parts separate entries of the source, which are not always exact repeats. Equal values may be shown once. Inconclusive results are not listed. The source made the active and inactive calls.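 The calls were made as follows, unless noted: active = normalized viability below 100% at a tested concentration; inactive = the rest.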
# Tests used:
# [1] = viability loss in pontine glioma line – cell-based, SU-DIPG-XVII, MIPE5.0, CellTiter-Glo, qHTS, dose response (AID 1347060; cut-off not given, nearly all actives have AC50 up to about 26 µM;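 as to AC50: cells exposed to compound for 48 hours before viability readout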); settings: CellTiter-Glo ATP luminescence
# [2] = viability loss in pontine glioma line – cell-based, JHH-DIPG-1, MIPE4.0, CellTiter-Glo, qHTS, dose response (AID 1347062; cut-off not given, nearly all actives have AC50 up to about 27 µM;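 as to AC50: cells exposed to compound for two days before readout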); settings: JHH-DIPG-1 viability, CellTiter-Glo ATP luminescence
# [3] = viability loss in pontine glioma line – cell-based, SU-DIPG-XXV, MIPE5.0, CellTiter-Glo, qHTS, dose response (AID 1347065; cut-off not given, nearly all actives have AC50 up to about 26 µM;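 also: cells exposed to compound for 48 hours before ATP readout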); settings: CellTiter-Glo ATP luminescence
# [4] = JHH-DIPG-1 glioma cell viability, MIPE5.0 library, CellTiter-Glo luminescence, qHTS (AID 1347067; cut-off not given, nearly all actives have AC50 up to about 26 µM;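 also: cells exposed to compound for 48 hours before readout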); settings: JHH-DIPG-1 glioma viability, CellTiter-Glo ATP luminescence
# [5] = growth inhibition of DIPG cells – cell-based, MIPE5.0 library, qHTS (AID 1347068; cut-off not given, nearly all actives have IC50 up to about 30 µM;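 as to IC50: cells exposed to compound for 48 hours before viability readout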); settings: SU-DIPG-XXV viability
# [6] = viability loss with induced miR-34 in A549 – imaging, A549 dox-inducible miR-34, nuclei and caspase counts, primary screen (AID 1347080;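 active = compounds whose cell count with miR-34 switched on is under 0.7 times the count with it off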); settings: A549 miR-34 inducible, Hoechst nuclei count, 48 h
# [7] = MELAS cybrid and Rieske KO viability enhancers – cell-based, MELAS cybrids, Rieske KO mouse fibroblasts, CellTiter-Glo, primary screen (AID 1508586;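 active = mean z-score across replicates of 1.96 or higher in either the MELAS or the Rieske mutant cell line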;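 also: z relative to plate mean and SD of compound and empty wells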); settings: low glucose
# [8] = viability loss in pontine glioma line – cell-based, SU-DIPG-XIII, MIPE5.0, CellTiter-Glo, qHTS, dose response (AID 1347064; cut-off not given, nearly all actives have AC50 up to about 23 µM;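 as to AC50: cells exposed to compound for 48 hours before the viability read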); settings: CellTiter-Glo ATP luminescence
# [9] = growth inhibition of DIPG cells – cell-based, MIPE4.0 library, CellTiter-Glo luminescence, qHTS (AID 1347066; cut-off not given, nearly all actives have AC50 up to about 30 µM;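 also: cells exposed to compound for 48 hours before readout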); settings: SU-DIPG-VI viability, CellTiter-Glo ATP luminescence
# [10] = compounds altering HSF1 focus formation in cells – imaging, Selleck Cancer Library (AID 1347162; in the data active = plate-normalised HSF1 focus index below about 0.46); settings: human cells, HSF1 nuclear foci imaging, at 10 µM; SSMD: measured here: HSF1 foci SSMD mean; cell count: measured here: cell number; plate-normalised HSF1 focus index: stronger effect = lower value
# [11] = drug combination growth inhibition, ovarian cancer – cell-based, oncology-focused library, rucaparib conditional, profiling panel (AID 1508598); settings: patient-derived ovarian cancer cells, CellTiter-Glo viability, 144 h, stronger effect = lower value
# [12] = stronger effect = lower value, cell number ratio, induced over uninduced
# [13] = measured here: relative caspase fold change +Dox/-Dox
# [14] = measured here: total cells with miR-34 induction, stronger effect = lower value
# [15] = measured here: total cells without miR-34 induction
# [16] = MELAS cybrid survival, CellTiter-Glo 48 h, stronger effect = higher value
# [17] = Rieske KO mouse fibroblast survival, CellTiter-Glo 72 h
# [18] = at 0.000305 µM, OCI-C5x cells, with rucaparib 10 µM, 100% = cells with rucaparib alone
# [19] = at 0.000305 µM, OCI-C5x cells, without rucaparib
# [20] = at 0.000305 µM, OCI-P5x cells, with rucaparib 20 µM, 100% = cells with rucaparib alone
# [21] = at 0.000305 µM, OCI-P5x cells, without rucaparib
# [22] = at 0.00122 µM, OCI-C5x cells, with rucaparib 10 µM, 100% = cells with rucaparib alone
# [23] = at 0.00122 µM, OCI-C5x cells, without rucaparib
# [24] = at 0.00122 µM, OCI-P5x cells, with rucaparib 20 µM, 100% = cells with rucaparib alone
# [25] = at 0.00122 µM, OCI-P5x cells, without rucaparib
# [26] = at 0.00488 µM, OCI-C5x cells, with rucaparib 10 µM, 100% = cells with rucaparib alone
# [27] = at 0.00488 µM, OCI-C5x cells, without rucaparib
# [28] = at 0.00488 µM, OCI-P5x cells, with rucaparib 20 µM, 100% = cells with rucaparib alone
# [29] = at 0.00488 µM, OCI-P5x cells, without rucaparib
# [30] = at 0.0195 µM, OCI-C5x cells, with rucaparib 10 µM, 100% = cells with rucaparib alone
# [31] = at 0.0195 µM, OCI-C5x cells, without rucaparib
# [32] = at 0.0195 µM, OCI-P5x cells, with rucaparib 20 µM, 100% = cells with rucaparib alone
# [33] = at 0.0195 µM, OCI-P5x cells, without rucaparib
# [34] = at 0.0781 µM, OCI-C5x cells, with rucaparib 10 µM, 100% = cells with rucaparib alone
# [35] = at 0.0781 µM, OCI-C5x cells, without rucaparib
# [36] = at 0.0781 µM, OCI-P5x cells, with rucaparib 20 µM, 100% = cells with rucaparib alone
# [37] = at 0.0781 µM, OCI-P5x cells, without rucaparib
# [38] = at 0.313 µM, OCI-C5x cells, with rucaparib 10 µM, 100% = cells with rucaparib alone
# [39] = at 0.313 µM, OCI-C5x cells, without rucaparib
# [40] = at 0.313 µM, OCI-P5x cells, with rucaparib 20 µM, 100% = cells with rucaparib alone
# [41] = at 0.313 µM, OCI-P5x cells, without rucaparib
# [42] = at 1.25 µM, OCI-C5x cells, with rucaparib 10 µM, 100% = cells with rucaparib alone
# [43] = at 1.25 µM, OCI-C5x cells, without rucaparib
# [44] = at 1.25 µM, OCI-P5x cells, with rucaparib 20 µM, 100% = cells with rucaparib alone
# [45] = at 1.25 µM, OCI-P5x cells, without rucaparib
# [46] = at 5 µM, OCI-C5x cells, with rucaparib 10 µM, 100% = cells with rucaparib alone
# [47] = at 5 µM, OCI-C5x cells, without rucaparib
# [48] = at 5 µM, OCI-P5x cells, with rucaparib 20 µM, 100% = cells with rucaparib alone
# [49] = at 5 µM, OCI-P5x cells, without rucaparib
smiles,measurement,setting,value
COc1ccc2c(c1)c(C1=C(c3c[nH]c4ccccc34)C(=O)NC1=O)cn2CCCN(C)C,AC50,[1],20.9 µM (active)
same,AC50,[2],16.6 µM (active)
same,AC50,[3],20.9 µM (active)
same,AC50,[4],20.9 µM (active)
same,IC50,[5],29.5 µM (active)
same,fold change,[6]; [12],0.91 (inactive) and 0.965 (inactive)
same,fold change,[6]; [13],0.481 and 1.22
same,cell count,[6]; [14],4170 and 4590
same,cell count,[6]; [15],4580 and 4760
same,z-score,[7]; [16],-0.592 (inactive)
same,z-score,[7]; [17],-0.0818
Cc1cnc(Nc2ccc(OCCN3CCCC3)cc2)nc1Nc1cccc(S(=O)(=O)NC(C)(C)C)c1,AC50,[1],1.05 µM (active)
same,outcome,[2],inactive
same,AC50,[8],5.9 µM (active)
same,AC50,[3],3.72 µM (active)
same,outcome,[9],inactive
same,AC50,[4],5.25 µM (active)
same,IC50,[5],7.42 µM (active)
same,fold change,[6]; [12],1.01 (inactive)
same,fold change,[6]; [13],1.95
same,cell count,[6]; [14],2480
same,cell count,[6]; [15],2450
same,SSMD,[10],1.73
same,cell count,[10],6980
same,plate-normalised HSF1 focus index,[10],1.11 (inactive)
same,z-score,[7]; [16],1.98 (active)
same,z-score,[7]; [17],-3.31
same,viability,[11]; [18],104% (inactive)
same,viability,[11]; [19],124% (inactive)
same,viability,[11]; [20],98.4% (active)
same,viability,[11]; [21],110% (inactive)
same,viability,[11]; [22],113% (inactive)
same,viability,[11]; [23],121% (inactive)
same,viability,[11]; [24],99.3% (active)
same,viability,[11]; [25],109% (inactive)
same,viability,[11]; [26],112% (inactive)
same,viability,[11]; [27],125% (inactive)
same,viability,[11]; [28],102% (inactive)
same,viability,[11]; [29],109% (inactive)
same,viability,[11]; [30],107% (inactive)
same,viability,[11]; [31],121% (inactive)
same,viability,[11]; [32],95.4% (active)
same,viability,[11]; [33],112% (inactive)
same,viability,[11]; [34],106% (inactive)
same,viability,[11]; [35],122% (inactive)
same,viability,[11]; [36],99.2% (active)
same,viability,[11]; [37],105% (inactive)
same,viability,[11]; [38],105% (inactive)
same,viability,[11]; [39],113% (inactive)
same,viability,[11]; [40],81.7% (active)
same,viability,[11]; [41],96.3% (active)
same,viability,[11]; [42],93.7% (active)
same,viability,[11]; [43],84.4% (active)
same,viability,[11]; [44],78% (active)
same,viability,[11]; [45],88.7% (active)
same,viability,[11]; [46],2.62% (active)
same,viability,[11]; [47],55.3% (active)
same,viability,[11]; [48],1.43% (active)
same,viability,[11]; [49],2% (active)
CCC(C)SSc1ncc[nH]1 (configuration not stated),AC50,[1],14.8 µM (active)
same,AC50,[2],23.5 µM (active)
same,AC50,[3],11.8 µM (active)
same,AC50,[9],26.4 µM (active)
CN1CC(=O)NC1=NC(=O)Nc1cccc(Cl)c1,outcome,[1],inactive
same,outcome,[2],inactive
same,outcome,[8],inactive
same,outcome,[3],inactive
same,AC50,[9],23.5 µM (active)
same,outcome,[4],inactive
same,outcome,[5],inactive
CN(C(Cc1ccc(OS(=O)(=O)c2cccc3cnccc23)cc1)C(=O)N1CCN(c2ccccc2)CC1)S(=O)(=O)c1cccc2cnccc12 (configuration not stated),outcome,[1],inactive
same,outcome,[2],inactive
same,outcome,[8],inactive
same,outcome,[9],inactive
same,outcome,[4],inactive
same,outcome,[5],inactive
same,fold change,[6]; [12],0.886 (inactive) and 0.945 (inactive)
same,fold change,[6]; [13],1.12 and 0.338
same,cell count,[6]; [14],4410 and 6540
same,cell count,[6]; [15],4980 and 6920
same,z-score,[7]; [16],-0.441 (inactive)
same,z-score,[7]; [17],-1.42
Cc1ccc(S(=O)(=O)Nc2nc3ccccc3nc2Nc2ccc3nsnc3c2)cc1,outcome,[1],inactive
same,AC50,[2],0.512 µM (active)
same,outcome,[8],inactive
same,outcome,[4],inactive
same,outcome,[5],inactive
same,fold change,[6]; [12],0.883 (inactive)
same,fold change,[6]; [13],1.38
same,cell count,[6]; [14],3480
same,cell count,[6]; [15],3940
same,z-score,[7]; [16],-0.561 (inactive)
same,z-score,[7]; [17],0.136
same,viability,[11]; [18],107% (inactive)
same,viability,[11]; [19],120% (inactive)
same,viability,[11]; [20],124% (inactive)
same,viability,[11]; [21],116% (inactive)
same,viability,[11]; [22],122% (inactive)
same,viability,[11]; [23],132% (inactive)
same,viability,[11]; [24],131% (inactive)
same,viability,[11]; [25],117% (inactive)
same,viability,[11]; [26],112% (inactive)
same,viability,[11]; [27],130% (inactive)
same,viability,[11]; [28],125% (inactive)
same,viability,[11]; [29],115% (inactive)
same,viability,[11]; [30],123% (inactive)
same,viability,[11]; [31],132% (inactive)
same,viability,[11]; [32],120% (inactive)
same,viability,[11]; [33],108% (inactive)
same,viability,[11]; [34],122% (inactive)
same,viability,[11]; [35],124% (inactive)
same,viability,[11]; [36],125% (inactive)
same,viability,[11]; [37],110% (inactive)
same,viability,[11]; [38],112% (inactive)
same,viability,[11]; [39],74.9% (active)
same,viability,[11]; [40],117% (inactive)
same,viability,[11]; [41],106% (inactive)
same,viability,[11]; [42],115% (inactive)
same,viability,[11]; [43],121% (inactive)
same,viability,[11]; [44],110% (inactive)
same,viability,[11]; [45],105% (inactive)
same,viability,[11]; [46],107% (inactive)
same,viability,[11]; [47],117% (inactive)
same,viability,[11]; [48],95.1% (active)
same,viability,[11]; [49],102% (inactive)
CCC[C@H](Nc1nc(-c2ccc(NC(=O)NCC)c(OC)c2)ncc1C)c1cccnc1,AC50,[1],0.132 µM (active)
same,AC50,[2],0.0148 µM (active)
same,AC50,[8],0.186 µM (active)
same,AC50,[3],0.118 µM (active)
same,AC50,[4],0.132 µM (active)
same,viability,[11]; [18],92.2% (active)
same,viability,[11]; [19],101% (inactive)
same,viability,[11]; [20],107% (inactive)
same,viability,[11]; [21],99.6% (active)
same,viability,[11]; [22],104% (inactive)
same,viability,[11]; [23],103% (inactive)
same,viability,[11]; [24],103% (inactive)
same,viability,[11]; [25],97.7% (active)
same,viability,[11]; [26],104% (inactive)
same,viability,[11]; [27],110% (inactive)
same,viability,[11]; [28],100% (inactive)
same,viability,[11]; [29],90.5% (active)
same,viability,[11]; [30],98.1% (active)
same,viability,[11]; [31],30.6% (active)
same,viability,[11]; [32],85.4% (active)
same,viability,[11]; [33],15.9% (active)
same,viability,[11]; [34],35.4% (active)
same,viability,[11]; [35],23.5% (active)
same,viability,[11]; [36],51.3% (active)
same,viability,[11]; [37],13% (active)
same,viability,[11]; [38],39.7% (active)
same,viability,[11]; [39],22.5% (active)
same,viability,[11]; [40],44.4% (active)
same,viability,[11]; [41],11% (active)
same,viability,[11]; [42],38% (active)
same,viability,[11]; [43],23.4% (active)
same,viability,[11]; [44],41.8% (active)
same,viability,[11]; [45],9.8% (active)
same,viability,[11]; [46],39.3% (active)
same,viability,[11]; [47],25.1% (active)
same,viability,[11]; [48],50.6% (active)
same,viability,[11]; [49],10.1% (active)
